Sa RN4220 lethal – S. aureus RN4220 growth inhibition | OD600, 16 h | inhibition, % (no concentration beside the values) | hit rate 0.33% among 330,000 | AID 1259311; in the data active means inhibition above about 85%
BJeLR viability – kills HRASV12-expressing BJeLR cells; BJeLR (HRASV12) viability, CellTiter-Glo ATP luminescence, 48 h; inhibition, % (test concentration not listed); hit rate 0.17% among 300,000; AID 1554; in the data active means inhibition above about 50%; inconclusive means no clear call, values can overlap the other calls
SARS 3CLpro inh – SARS-CoV 3CLpro protease inhibition; P0C6X7; recombinant SARS-CoV 3CLpro, quenched FRET peptide cleavage; inhibition, % at 6 µM; hit rate 0.14% among 290,000; AID 1706; in the data active means inhibition above about 12%
Sa ugtP lethal – kills S. aureus RN4220 lacking UgtP; S. aureus RN4220 ugtP deletion, OD600 growth, 16 h; growth inhibition, % (no concentration beside the values); hit rate 0.54% among 330,000; AID 1259309; in the data active means growth inhibition above about 68%
PfHsp40 rescue – compounds rescuing yeast from Plasmodium falciparum HSP40 toxicity | S. cerevisiae expressing PfHsp40, growth rescue, ATP luminescence | growth rescue, % at 12.5 µM | hit rate 0.68% among 340,000; in the data active means growth rescue above about 28%, passing the limit was not always enough; inconclusive means no clear call, values can overlap the other calls;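 further: yeast W303a lacking pdr1 and pdr3 grown in galactose medium; growth measured after three days at 30 °C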
Large screens that a line does not name were inactive. In the library only some 1.3% were active in any assay of this set; here they are far more common.

N#CCCCC#Cc1ccc2c(c1)COc1c3ccccc3nn1-2	PfHsp40 rescue 123.6 (no result: SARS 3CLpro inh)
Cc1ccn2c(NC3CCCCC3)c(-c3cccc(-c4cccc(Cl)c4)c3)nc2c1	PfHsp40 rescue 132 (no result: Sa RN4220 lethal, SARS 3CLpro inh, Sa ugtP lethal)
Cc1ccn(CC(=O)N/N=C/c2cc([N+](=O)[O-])ccc2O)n1	none (no result: Sa RN4220 lethal, Sa ugtP lethal)
CN(C)P(=O)(NC(=O)c1cccn1C)N(C)C	none
CCOc1ccc(CC(=O)Nc2nccs2)cc1OCC	PfHsp40 rescue 38 (no result: Sa RN4220 lethal, Sa ugtP lethal)
CC(=NNC(=S)N1CC2CCC(CC2)C1)c1ccncn1	PfHsp40 rescue 98 (no result: Sa RN4220 lethal, BJeLR viability, SARS 3CLpro inh, Sa ugtP lethal)
COc1ccc2c(=O)c3c(=O)n(CCc4ccccc4)c(C(C)C)nc3oc2c1	none
O=C(c1ccco1)N1CCN(C(=O)c2ccccc2OCc2ccc(Cl)cc2)CC1	PfHsp40 rescue 253 (no result: SARS 3CLpro inh)
CC1CCCCC12NC(=O)N(CC(=O)OCC(=O)NC(=O)c1ccccc1)C2=O (stereo unspecified)	none (no result: BJeLR viability, SARS 3CLpro inh)
CS(=O)(=O)c1ccc(S(=O)CC(=O)Oc2ccc(Cl)cc2)c([N+](=O)[O-])c1 (stereo unspecified)	none (no result: PfHsp40 rescue)
O=C(OCc1ccc(Cl)c(Cl)c1)c1cnccn1	none
Cn1ncc2c(Nc3ccc(-c4ccccc4)cc3)ncnc21	none
CC(=NNC(=O)C(N)=O)c1ccc(NC(=O)c2cccs2)cc1	none (no result: BJeLR viability, SARS 3CLpro inh, PfHsp40 rescue)
CCn1cc(C(=O)O)c(=O)c2cc(F)c(N3CCN(S(=O)(=O)c4ccc(Br)cc4)CC3)cc21	none (no result: Sa RN4220 lethal, Sa ugtP lethal, PfHsp40 rescue)
COc1ccc(NS(=O)(=O)c2ccc3c(c2)Cc2ccccc2-3)cn1	PfHsp40 rescue 28.3
Cc1ccccc1OCC(O)Cn1c2ccccc2c2ccccc21 (stereo unspecified)	PfHsp40 rescue 111.5
CC(=O)c1cccc(N/C=C\C(=O)c2ccc(C)cc2)c1	PfHsp40 rescue 27.2
CCn1cc(C(=O)O)c(=O)c2cc(F)c(N3CCN(C(=S)Nc4ccc(OC)cc4)CC3)cc21	none
CC(=O)Nc1cccc(C(=O)/C=C/c2ccc(F)cc2)c1	none
COc1ccccc1NC(=O)Nc1nc(CC(=O)Nc2ccc(F)c(F)c2)cs1	none (no result: SARS 3CLpro inh)
COc1ccccc1/C=C1\S/C(=N/NC(=O)c2cccc(Br)c2)NC1=O	PfHsp40 rescue 142
CCCCCCCCOC(=O)C[N+](C)(C)C/C=C(/C)Cl	none
CCCNC(=O)NC(=O)c1cnccc1C(F)(F)F	none
Cc1cc(C)nc(NC(=O)CSc2nc3cc(Cl)ccc3s2)n1	PfHsp40 rescue 66
COc1ccc(C(=O)C[n+]2cc(Br)cc3ccccc32)cc1[N+](=O)[O-]	none
CC(=O)C(C(C)=O)c1c(Cl)c(O)c(O)c2c(C(=O)c3ccccc3)coc12	PfHsp40 rescue 51 (no result: Sa RN4220 lethal, Sa ugtP lethal)
CN(/N=C/c1ccc(Cl)cc1Cl)c1ncc(Cl)cc1C(F)(F)F	none (no result: Sa RN4220 lethal, Sa ugtP lethal)
CCCCCNC(=O)c1cn(CC)c2cc(N3CCN(C)CC3)c(F)cc2c1=O	none
NC(=Nc1nc(-c2ccccn2)cc2ccccc12)c1ccccn1	PfHsp40 rescue 163 (no result: Sa RN4220 lethal, BJeLR viability, SARS 3CLpro inh, Sa ugtP lethal)
Cc1ccccc1OCC(O)CNC1CCC(NCC(O)COc2ccccc2C)CC1 (stereo unspecified)	BJeLR viability 89.4 (no result: Sa RN4220 lethal, Sa ugtP lethal)
O=C(OCCOc1cccc(Cl)c1)c1cc(S(=O)(=O)N2CCCCC2)ccc1N1CCOCC1	none (no result: SARS 3CLpro inh)
CCCCCCCCCCS(=O)(=O)N/N=C/c1ccccc1OC	none (no result: Sa RN4220 lethal, Sa ugtP lethal)
CCOC(=O)c1c2c(n(-c3ccc(OC)cc3)c1C)C(=O)C(=O)c1ccccc1-2	PfHsp40 rescue 85 (no result: Sa RN4220 lethal, BJeLR viability, SARS 3CLpro inh, Sa ugtP lethal)
O=C1NC(=O)C(CCc2ccncc2)(CCc2ccncc2)C(=O)N1C1CCCCC1	none
CCC(C)(C)n1nnnc1C(c1cccnc1)N1CCN(c2cccc(C(F)(F)F)c2)CC1 (stereo unspecified)	PfHsp40 rescue 215
O=C1c2ccccc2NC(c2ccc(-c3cccs3)o2)N1O (stereo unspecified)	PfHsp40 rescue 58 (no result: BJeLR viability, SARS 3CLpro inh)
CCOC(=O)OC(C)OC(=O)[C@@H]1N2C(=O)[C@@H](NC(=O)[C@H](N)c3ccccc3)[C@H]2SC1(C)C (stereo partly specified)	none (no result: Sa RN4220 lethal, BJeLR viability, SARS 3CLpro inh, Sa ugtP lethal)
NC(=O)CSc1nnc(CCc2nc3ccccc3[nH]2)n1-c1ccccc1	none (no result: Sa RN4220 lethal, BJeLR viability, Sa ugtP lethal, PfHsp40 rescue)
O=c1c2cn[nH]c2[nH]c(=S)n1-c1ccccc1F	none
C/C(N)=C(/C#N)C(=O)COc1ccc(Cl)cc1Cl	none (no result: Sa RN4220 lethal, Sa ugtP lethal)
N#Cc1ccc(-c2nc3ccc(Br)cc3c(=O)n2O)cc1	none
CCc1noc(C)c1C(=O)Nc1ccc(F)c(F)c1	none (no result: SARS 3CLpro inh)
CCOc1ccc(C=NNC(=O)c2cc(-c3cccn3C)n[nH]2)cc1	none (no result: BJeLR viability, SARS 3CLpro inh, PfHsp40 rescue)
COc1ccc(-c2coc3c(CN4CCCCC4C)c(O)ccc3c2=O)cc1 (stereo unspecified)	none
CCCC(=O)Nc1ccc(C(=O)N/N=C/c2ccc([N+](=O)[O-])o2)cc1	BJeLR viability 121.7 (no result: Sa RN4220 lethal, Sa ugtP lethal)
O=C1C(Cl)=C(Nc2ccccc2O)C(=O)N1CCc1ccccc1	PfHsp40 rescue 142
c1ccc(-c2ccc(OCCCn3cncn3)cc2)cc1	PfHsp40 rescue 269 (no result: BJeLR viability)
COC(=O)c1ccc(S(=O)(=O)N2C3CCC2CC(NC(=O)C2CC2)C3)cc1 (stereo unspecified)	none
Cc1ccc(O)c(C(=O)CC(=O)c2ccccc2Cl)c1	Sa RN4220 lethal 100, Sa ugtP lethal 99
C=CCOC(=O)C1=CC(c2coc3ccccc3c2=O)CC(OCCCCO)O1 (stereo unspecified)	none (no result: BJeLR viability, SARS 3CLpro inh, PfHsp40 rescue)
CCN(c1cccc(C)c1)S(=O)(=O)c1ccc2c(c1)NC(=O)CCS2	none
COc1ccc(-c2nc3ccccn3c2NC2CCCCC2)cc1SC1CCCCC1	Sa ugtP lethal 100, PfHsp40 rescue inconclusive (no result: SARS 3CLpro inh)
O=C(OCC(=O)N1CCN(C(=O)c2ccco2)CC1)c1ccccc1OCc1ccccc1	none
CC(C)(C)C(O)C(Cc1ccccc1Cl)n1cncn1 (stereo unspecified)	PfHsp40 rescue 276
C[C@@H]1CN(C2CCC(C#N)(c3ccc(F)cc3)CC2)CC[C@]1(C(=O)O)c1ccccc1 (stereo partly specified)	none (no result: Sa RN4220 lethal, BJeLR viability, SARS 3CLpro inh, Sa ugtP lethal)
O=C(NCCc1ccc(Cl)cc1)c1ccc(CS(=O)Cc2ccc(Cl)cc2)o1 (stereo unspecified)	Sa ugtP lethal 99
CCc1c(C2(O)CCCCC2)[nH]c2cc(C(F)(F)F)ccc12	PfHsp40 rescue 299 (no result: Sa RN4220 lethal, Sa ugtP lethal)
COc1ccc(/C=C2\SC(=S)N(NS(=O)(=O)c3ccccc3)C2=O)c(OC)c1	Sa ugtP lethal 91
O=C(/C=C/c1ccc([N+](=O)[O-])cc1)NCCOc1ccc(F)cc1	none
COc1ccc(C(=O)CSc2nnc(CNc3ccc(C)cc3C)n2Cc2ccco2)cc1	none
CCOc1ccccc1C=C1SC(=S)NC1=O	Sa RN4220 lethal 95, Sa ugtP lethal 97 (no result: BJeLR viability, SARS 3CLpro inh)
Cc1ccc(CC(=O)O/N=C(\N)c2ccccn2)cc1	none
C[C@H]1O[C@@H](OC2CC[C@]3(C=O)[C@H]4CC[C@]5(C)[C@@H](C6=CC(=O)OC6)CC[C@]5(O)[C@@H]4CC[C@]3(O)C2)CC2OC(C)(C)OC21 (stereo partly specified)	BJeLR viability 69 (no result: Sa RN4220 lethal, Sa ugtP lethal)
O=C(O)C1Cc2[nH]cnc2C(c2ccc(F)cc2)N1 (stereo unspecified)	PfHsp40 rescue 61
CN1c2ccsc2C(=NNc2ccc(F)cc2)CS1(=O)=O	Sa ugtP lethal 99.8 (no result: BJeLR viability, SARS 3CLpro inh, PfHsp40 rescue)
COc1ccc(NC(=O)CN(C)S(=O)(=O)c2ccc3[nH]c(=O)oc3c2)cc1	BJeLR viability 56.2
O=S(=O)(Nc1ccccc1C(F)(F)F)c1ccc(-c2ccccn2)s1	PfHsp40 rescue 28
O=C(CS(=O)CC(=O)Nc1ccccc1-c1ccccc1)Nc1ccc(F)cc1 (stereo unspecified)	none
Cn1cc(C(=O)c2cccc(Cl)c2)cc1C=NO	none (no result: BJeLR viability, SARS 3CLpro inh, PfHsp40 rescue)
CCOc1ccc(-c2ccc(/C=C3/C(=N)N4C(C)=CSC4=NC3=O)o2)c([N+](=O)[O-])c1	Sa ugtP lethal 100

Screening data from PubChem BioAssay.
